Laboratory results reported in PubChem BioAssay (NCATS).
Records with an inconclusive call do not appear. Entries that show only a call come without a potency. Calls of active or inactive are those of the source. Calls come from the whole dose curve; as a rule, active = well fitted inhibition curve with a large enough effect; inconclusive = small, poorly fitted or top-dose-only effect; inactive = no such curve, though single readings can be large or run the other way.

Assays:
[1] = tested on: Zika virus NS2B-NS3 protease (unlinked complex); assay: Primary screen GU Rhodamine qHTS for Zika virus inhibitors: Unlinked NS2B-NS3 protease assay (AID 1347159); note: nearly all actives have a fitted effect of over 60% in size
Summary of the method: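 Noncovalent NS2B hydrophilic domain/NS3 protease complex (25 nM final) in 10 mM Tris-HCl pH 8.0, 0.01% Tween 20, preincubated 15 min with compounds (up to 114 microM), then 1.5 microM Rhodamine110 substrate. Fluorescence change over 15 min fitted to 4-parameter Hill.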

[2] = tested on: Zika virus NS2B-NS3 protease (linked construct); assay: Primary screen NINDS Rhodamine qHTS for Zika virus inhibitors (AID 1347160); note: nearly all actives have a fitted effect of over 55% in size
Summary of the method: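 Purified NS2B-NS3 protease with the NS2B hydrophilic domain joined by a flexible linker (25 nM) in 10 mM Tris-HCl pH 8.0, 0.01% Tween 20, preincubated 15 min at RT with compound; Rhodamine110 peptide substrate 1.5 µM; fluorescence change over 15 min; 4-parameter Hill fit.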
Potency is the fitted concentration of half-maximal effect.

## CC(C)(Cc1nc(-c2ccc(O)cn2)no1)C(=O)NC1=C(C(=O)O)CCCC1
[1]
  Potency: inactive
[2]
  Potency: inactive

## CC(C)n1nc(C#Cc2ccccc2)c2c(N)ncnc21
[1]
  Potency: inactive
[2]
  Potency: inactive

## COC(=O)CC(O)CC(O)/C=C/c1c(C)ccc2c1C(OC(C)=O)CC(C)C2 (stereo unspecified)
[1]
  Potency: inactive
[2]
  Potency: inactive

## CNC(=O)c1cc(Oc2ccc(NC(=O)c3cccc(C(F)(F)F)c3)cc2)ccn1
[1]
  Potency: inactive
[2]
  Potency: inactive

## COc1ccc2c(NC(=O)Nc3cccc(C(F)(F)F)n3)ccnc2c1
[1]
  Potency: inactive
[2]
  Potency: inactive

## CC(C)(O)C(=O)N1CCN(c2ccc(C(F)(F)F)c(C3=C(c4c[nH]c5ccccc45)C(=O)NC3=O)c2)CC1
[1]
  Potency: inactive
[2]
  Potency: inactive

## C=C1C(=O)O[C@@H]2/C=C(\CO)CC/C=C(\CO)[C@H](OC(C)=O)C(OC(=O)C(C)CC)C12 (stereo partly specified)
[1]
  Potency: inactive
[2]
  Potency: inactive

## C=C1C(=O)OC2CC(C)=C(C(C)CCCOC(C)=O)C(OC(=O)CC(C)CC)C12 (stereo unspecified)
[1]
  Potency: inactive
[2]
  Potency: inactive

## CCC(C)C(=O)OC1C(C)C2(O)C(C=C(CO)CC3(O)C(=O)C(C)=CC32)C2C(C)(C)C12OC(=O)C(C)C (stereo unspecified)
[1]
  Potency: inactive
[2]
  Potency: inactive

## CC1(C)CC[C@]2(C(=O)O)CC[C@]3(C)C(=CCC4[C@@]5(C)C[C@@H](O)[C@H](O)C(CO)(CO)C5CC[C@]43C)C2[C@@H]1O (stereo partly specified)
[1]
  Potency: inactive
[2]
  Potency: inactive

## CN(C)N(C)C(=O)[C@@]1(Cc2ccccc2)CCCN(C(=O)[C@@H](Cc2c[nH]c3ccccc23)NC(=O)C(C)(C)N)C1
[1]
  Potency: inactive
[2]
  Potency: inactive

## Cc1cc(C)cc(-c2cnc3cc(Cl)c(-c4cccc(O)c4)cc3c2OCCCN)c1
[1]
  Potency: inactive
[2]
  Potency: inactive

## CC(=O)C=C=C1C(C)(C)CC(O)CC1(C)O[C@@H]1O[C@H](CO[C@H]2OC[C@](O)(CO)[C@H]2O)[C@@H](O)[C@H](O)[C@H]1O (stereo partly specified)
[1]
  Potency: 20 µM (active)
[2]
  Potency: 11.2 µM (active)

## COc1cc(O)c2c(c1)C1OC1C[C@H](O)[C@H](O)C(=O)/C=C\C[C@H](C)OC2=O (stereo partly specified)
[1]
  Potency: inactive
[2]
  Potency: inactive

## COc1cc(CCc2cc(NC(=O)c3ccc(N4CC(C)NC(C)C4)cc3)n[nH]2)cc(OC)c1 (stereo unspecified)
[1]
  Potency: inactive
[2]
  Potency: inactive

## C=C1C(=O)O[C@@H]2[C@H]1CC(=O)[C@H](C)[C@@](O)(C(=O)/C=C/C)[C@H]2OC(=O)C(C)CC (stereo partly specified)
[1]
  Potency: inactive
[2]
  Potency: inactive

## Cn1nc(C(C)(C)C)cc1C(=O)N[C@@H](Cc1cccc(Cl)c1)C(=O)NCC#N
[1]
  Potency: inactive
[2]
  Potency: inactive

## NS(=O)(=O)c1ccc(NC(=O)Nc2ccc(F)cc2)cc1
[1]
  Potency: inactive
[2]
  Potency: inactive

## Cc1ccc(S(=O)(=O)NCc2ccc(C(=O)NCCN(Cc3ccccc3)C(C)C)cc2)cc1
[1]
  Potency: inactive
[2]
  Potency: inactive

## CCCCCCOC(=O)/N=C(\N)c1ccc(NCc2nc3cc(C(=O)N(CCC(=O)OCC)c4ccccn4)ccc3n2C)cc1
[1]
  Potency: inactive
[2]
  Potency: inactive

## CC[C@@H]1C[C@]1(NC(=O)[C@@H]1C[C@@H]2CN1C(=O)[C@H](C(C)(C)C)NC(=O)OCC(C)(C)CCCCc1cccc3c1CN(C3)C(=O)O2)C(=O)NS(=O)(=O)C1CC1
[1]
  Potency: 28.2 µM (active)
[2]
  Potency: 22.4 µM (active)

## CN1CCC(NC(=O)c2cc(-c3c(O)cc(O)cc3Oc3ccc([N+](=O)[O-])cc3)on2)CC1
[1]
  Potency: inactive
[2]
  Potency: inactive

## CN(C)C(=O)Nc1cc(-c2ccccc2)ccc1N(C)C
[1]
  Potency: inactive
[2]
  Potency: inactive
